The panel holds about 83,000 compounds, 20% with a hit somewhere; the sample as a whole holds those more often.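 Single-dose data. Exposure time 48 hours. Values below 10 considered active.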 Activity calls are given as the source filed them.

The subject of the experiment is SR leukemia. Kind of experiment: NCI-60 one-dose screen, 48 h (100 = growth as untreated, 0 = no growth, -100 = all killed). As to conditions: 10 µM unless noted.
Regarding `Nc1nc(-c2cc3c(cc2Cl)NC(=O)/C3=C/c2ccc(Cl)cc2)cs1`, the growth is 13.8% (inactive). Under `Cc1cccc(Cc2cnc(NC(=O)CCc3ccc(C)o3)s2)c1` stands 5.14% (active). On to `CC(Cl)(CCl)CS(=O)(=O)c1ccc(Cl)cc1` (stereo not drawn), for which the growth was 96.2% (inactive). Under `COc1ccc(Cl)cc1NC(=O)c1cc2c([nH]1)-c1nc(NC(=O)C(C)(C)C)sc1CC2` stands 28.2% (inactive); under `CC(C)(c1ccc(OCC(O)CNCc2ccco2)cc1)c1ccc(OCC(O)CNCc2ccco2)cc1` (stereo not drawn), 31.5% (inactive); under `O=C1CCC(c2c(O)cc(O)c3c(=O)c(O)c(-c4ccc(O)c(O)c4)oc23)N1` (stereo not drawn), 96.2% (inactive). Take `COc1ccc(Cn2cc3c(c2-c2cc(OC)c(OC)c(OC)c2)CCc2c(CO)noc2-3)cc1`: the growth is 22.2% (inactive). Under `CC(=O)Cc1cccnc1` stands 104% (inactive). In the case of `CC(/C=C/C=C(\C)[C@H](O)[C@H](C)C(=O)O[C@H]1C[C@H](C)C=C2C=C[C@@]3(C)O[C@@H](O)CC(=O)[C@]3(C)[C@H]21)=C\C=C\C(=O)O`, the growth was 1.43% (active). `Nc1nc(-c2cc3c(cc2Cl)NC(=O)/C3=C/c2ccccc2)cs1`: the growth is 14.2% (inactive). Regarding `C=CC(=O)NC(=O)Nc1ccccc1Cl`, the growth was 39.8% (inactive). Under `CCOC(=O)c1noc2c1CCc1c-2cn(Cc2ccc(OC)cc2)c1-c1cc(OC)c(OC)c(OC)c1` stands 17.8% (inactive); under `C=C1C(=O)O[C@H]2[C@H]1CC/C(COC(=O)OC/C1=C/CC[C@@]3(C)O[C@H]3[C@H]3OC(=O)[C@@H](CN(C)C)[C@@H]3CC1)=C\CC[C@@]1(C)O[C@@H]21`, -8.72% (active); under `CC1CCC(C(C)C)C(NN)C1` (stereo not drawn), 103% (inactive).

Turning to `Cc1cc(SCc2ccc(Cl)cc2Cl)nc(SCc2ccc(Cl)cc2Cl)n1`, the growth was 105% (inactive).

For the compound `CCCC(C)(C)COC(=O)c1cccc(N)c1`, the growth was 92.8% (inactive).

Take `O=C1C(Cl)=C(Nc2cccc3cc4ccccc4nc23)C(=O)c2ccccc21`: the growth was 45.1% (inactive). Under `CN(C)CCCOc1c(Br)cc(/C=C/C(=O)N(C)CCc2cc(Br)c(OCCCN(C)C)c(Br)c2)cc1Br` stands -34.5% (active); under `Nc1nccc(=S)[nH]1`, 87.1% (inactive); under `C=C1C(=O)O[C@H]2[C@H]1CC/C(COC(=O)CCCC(=O)OC/C1=C/CC[C@@]3(C)O[C@H]3[C@H]3OC(=O)C(=C)[C@@H]3CC1)=C\CC[C@@]1(C)O[C@@H]21`, 0.324% (active). As to `O=C(NNC(=O)c1ccc([N+](=O)[O-])cc1)c1ccc([N+](=O)[O-])cc1`, the growth was 99.1% (inactive).

As to `COc1cc(C(=O)NNC(=O)c2ccccc2C(=O)O)cc(OC)c1OC`, the growth was -10.9% (active). Under `O=S(c1ccccc1)c1ccc2nnnn2n1` (stereo not drawn) stands 85.2% (inactive); under `Cc1ncc(CO)c(C(=O)O)c1O`, 86.8% (inactive). `CCOC(=O)c1noc2c1CCc1cn(Cc3cc(OC)cc(OC)c3)cc1-2`: the growth is 91.1% (inactive).

With `CCCCCC/C=N/Nc1ccc([N+](=O)[O-])cn1`, the growth was 89.4% (inactive). To `CC[C@@]1(O)C(=O)OCc2c1cc1n(c2=O)Cc2c-1nc1ccccc1c2/C=N/OC(C)(C)C` belongs -6.28% (active); to `CC(=O)Oc1ccc(C(OC(C)=O)OC(C)=O)cc1`, 88.8% (inactive). Consider `C=C1C(=O)O[C@H]2[C@H]1CC/C(COC(=O)n1ccnc1C)=C\CC[C@@]1(C)O[C@@H]21`, for which the growth was 86.6% (inactive). With `C=C1C(=O)O[C@H]2[C@H]1CC/C(C(=O)NCCOCCOCC(=O)Nc1ccc(OC)c(C(N)=O)c1O)=C\CC[C@@]1(C)O[C@@H]21`, the growth is 75.3% (inactive). Under `Cc1cc(C)c(O)c(C(=O)CC(Br)C(=O)O)c1` (stereo not drawn) stands 78.3% (inactive); under `COc1ccc(-c2ccc(NC(=O)Nc3cccc(C(F)(F)F)c3)c(C)n2)cc1`, 36.3% (inactive); under `COc1ccc(Cn2cc(COc3ccc4c5ccnc(C)c5n(CCCc5ccccc5)c4c3)nn2)cc1`, -29% (active). Under `O=S(=O)(O)c1ccc(F)cc1` stands 101% (inactive). With `Cc1nccc2c3ccc(OCc4cn(Cc5ccc(Br)cc5)nn4)cc3n(CCCc3ccccc3)c12`, the growth was 77.8% (inactive).

As for `Cl[C@@H]1CCO[C@H](c2cc3ccccc3c3ccccc23)C1`, the growth was 93.8% (inactive). Under `Nc1ncnc2c1c(C(F)(F)F)cn2[C@@H]1O[C@H](CO)[C@@H](O)[C@H]1O` stands 1.01% (active); under `C#C[C@@]1(O)[C@@H](CO)O[C@@H](n2cc(Br)c3c(Cl)ccnc32)[C@@H]1O`, 22.4% (inactive).

Source of the values: PubChem BioAssay (NCI).
